Laboratory results: PubChem BioAssay (NCATS)
Where “and” joins values, the source holds several entries; their conditions need not be identical. Equal values may be shown once. Inconclusive results are not listed. Values without a mark were called inactive. Calls of active or inactive are those of the source. The call rests on the fitted dose curve; in most records, active means well fitted cell-killing curve with a large enough effect; inconclusive means small, poorly fitted or top-dose-only effect, or effect the other way; inactive means no such curve, though single readings can be large or run the other way.

Test: Viability qHTS for spleen associated tyrosine kinase inhibitor (SYKi) drug resistant MV4-11 cells (AID 1963824); further: nearly all actives have a fitted effect of over 35% in size
Details: SYKi-resistant MV4-11 viability, CellTiter-Glo, 72 h; series mostly up to 45 µM; viability, % of control: at the top concentration
Summary of the method: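 SYK inhibitor-resistant MV4-11 AML cells, 500 per well, added to predispensed compounds and incubated 72 hr at 37 C, 5% CO2. Viability measured by CellTiter-Glo luminescence after 10 min at room temperature.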
Potency means the concentration at half of the fitted maximal effect.

Q: For `C=CCSCC1Nc2cc(Cl)c(S(N)(=O)=O)cc2S(=O)(=O)N1` (stereo unspecified), which Potency is on record?
A: 10.6 µM (active)

Q: With `Cc1cc(O[C@@H](CCC(F)(F)F)c2ccc(C(=O)NCCC(=O)O)cc2)cc(C)c1-c1ccc(C(C)(C)C)cc1` as the compound, how does the Potency read?
A: 9.34 µM (active)

Q: Which “viability, % of control” value does the source give for `CCc1nnc(NS(=O)(=O)c2ccc(N)cc2)s1` here?
A: 96.9%

Q: Which “viability, % of control” value does the source give for `O=C1O[C@H]([C@@H](O)CO)C(O)=C1O` here?
A: 88%

Q: With `C[C@@H]1C[C@H]2[C@@H]3C[C@H](F)C4=CC(=O)C=C[C@]4(C)[C@@]3(F)[C@@H](O)C[C@]2(C)[C@@]1(O)C(=O)CO` as the compound, how does the Potency read?
A: 2.11 µM (active)

Q: With `C/C=C1\NC(=O)[C@H]2CSSCC/C=C\[C@H](CC(=O)N[C@H](C(C)C)C(=O)N2)OC(=O)[C@H](C(C)C)NC1=O` as the compound, how does the Potency read?
A: 0.0074 µM (active)

Q: For `CC1(C)O[C@@H]2C[C@H]3[C@@H]4CCC5=CC(=O)CC[C@]5(C)[C@@]4(F)[C@@H](O)C[C@]3(C)[C@]2(C(=O)CCl)O1`, which Potency is on record?
A: 18.8 µM (active)

Q: Which Potency does the source give for `CN(C)C/C=C/C(=O)Nc1ccc(C(=O)N2CCC[C@@H](Nc3ncc(Cl)c(-c4c[nH]c5ccccc45)n3)C2)cc1` here?
A: 0.0934 µM (active)

Q: For `CCc1cc2cc(OC)c(OC)cc2c(Cc2ccccc2)n1`, which Potency is on record?
A: 10.6 µM (active)

Q: With `COc1cccc2c1C(=O)c1c(O)c3c(c(O)c1C2=O)C[C@@](O)(C(C)=O)C[C@@H]3O[C@H]1C[C@H](N)[C@H](O)[C@H](C)O1` as the compound, how does the Potency read?
A: 42.2 nM (active) and 18.6 nM (active)

Q: For `CC(C)(C)NC(=O)c1cncn1C1CCN(c2ccc(-c3nnc(C(F)(F)F)o3)cn2)CC1`, which Potency is on record?
A: 2.95 µM (active)
